Experimental data: PubChem BioAssay AID1159580 (chemical genetic matrix, 2015)
The campaign covered roughly 5,500 compounds. About 2,000 (36%) were called active. Another 18% or so got no clear call; they are omitted. Rule as the data show it: active = normalized growth mostly below about 0.91 (no sharp cut-off); inconclusive = no clear call, values can overlap the other calls; inactive = mostly above about 0.92. Some of the results follow.

Assay: chemical genetic growth profiling, strain panel (AID 1159580);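 also: tested at 20 µM; growth read once vehicle control cultures reached saturation at 30 °C; 1 = growth at the plate median or of vehicle wells; lower values mean less growth of the strain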
Settings: growth OD
[1] = S. cerevisiae deletion strains, locus YAL013W, strain DEP1, active compounds read low
[2] = S. cerevisiae deletion strains, locus YBR229C, strain ROT2, active compounds read low
[3] = S. cerevisiae deletion strains, locus YDL101C, strain DUN1, active compounds read low
[4] = S. cerevisiae deletion strains, locus YDL134C, strain PPH21, active compounds read low
[5] = S. cerevisiae deletion strains, locus YDR150W, strain NUM1, active compounds read low
[6] = S. cerevisiae deletion strains, locus YEL061C, strain CIN8, active compounds read low
[7] = S. cerevisiae deletion strains, locus YGR078C, strain PAC10, active compounds read low
[8] = S. cerevisiae deletion strains, locus YHR030C, strain SLT2, active compounds read low
[9] = S. cerevisiae deletion strains, locus YHR087W, strain rtc3, active compounds read low
[10] = S. cerevisiae deletion strains, locus YJL187C, strain SWE1, active compounds read low
[11] = S. cerevisiae deletion strains, locus YJR043C, strain POL32, active compounds read low
[12] = S. cerevisiae deletion strains, locus YJR075W, strain HOC1, active compounds read low
[13] = S. cerevisiae deletion strains, locus YLR039C, strain RIC1, active compounds read low
[14] = S. cerevisiae deletion strains, locus YLR058C, strain SHM2 (second series), active compounds read low
[15] = S. cerevisiae deletion strains, locus YLR085C, strain ARP6, active compounds read low
[16] = S. cerevisiae deletion strains, locus YLR262C, strain YPT6, active compounds read low
[17] = S. cerevisiae deletion strains, locus YML094W, strain GIM5, active compounds read low
[18] = S. cerevisiae deletion strains, locus YMR219W, strain ESC1, active compounds read low
[19] = S. cerevisiae deletion strains, locus YMR263W, strain SAP30, active compounds read low
[20] = S. cerevisiae deletion strains, locus YNL153C, strain GIM3, active compounds read low
[21] = S. cerevisiae deletion strains, locus YNL298W, strain CLA4 (second series), active compounds read low
[22] = S. cerevisiae deletion strains, locus YNL322C, strain KRE1, active compounds read low
[23] = S. cerevisiae deletion strains, locus YNR030W, strain Alg12, active compounds read low
[24] = S. cerevisiae deletion strains, locus YPL055C, strain LGE1, active compounds read low
[25] = S. cerevisiae deletion strains, locus YPL241C, strain CIN2, active compounds read low
[26] = S. cerevisiae deletion strains, locus YPR135W, strain CTF4, active compounds read low
[27] = S. cerevisiae strains, strain wild type, active compounds read low
[28] = S. cerevisiae deletion strains, locus YCL061C, strain MRC1, active compounds read low
[29] = S. cerevisiae deletion strains, locus YGR229C, strain SMI1, active compounds read low
[30] = S. cerevisiae deletion strains, locus YKL190W, strain CNB1, active compounds read low
[31] = S. cerevisiae deletion strains, locus YOL006C, strain TOP1, active compounds read low
[32] = S. cerevisiae deletion strains, locus YMR307W, strain GAS1, active compounds read low

Measured: normalized growth

CC(C)(C)c1nc(N)sc1Br
inactive: [1] 1 | [2] 0.998 | [3] 1.04 | [4] 0.986 | [5] 0.993 | [6] 1.02 | [7] 1 | [8] 0.98 | [9] 1.01 | [10] 1 | [11] 1.01 | [12] 1.01 | [13] 0.932 | [14] 1 | [15] 0.985 | [16] 0.951 | [17] 0.965 | [18] 1.01 | [19] 0.993 | [20] 1.02 | [21] 0.981 | [22] 1.01 | [23] 1 | [24] 0.984 | [25] 0.995 | [26] 0.868 | [27] 1

CN1c2ccccc2C(=O)NC1c1cc(Br)cs1 (centres undefined)
inactive: [1] 1.02 | [2] 0.996 | [28] 1.02 | [3] 0.996 | [4] 1.01 | [5] 0.996 | [6] 0.997 | [7] 1 | [29] 0.998 | [8] 0.99 | [9] 1.01 | [11] 1.02 | [12] 0.993 | [30] 1.01 | [13] 1.07 | [14] 1.01 | [15] 1.06 | [16] 1.06 | [17] 1.01 | [18] 1.01 | [19] 1.01 | [20] 1 | [21] 1.04 | [22] 0.996 | [23] 1.03 | [31] 1.06 | [24] 1.01 | [25] 0.996 | [26] 0.969 | [27] 1.03

Cc1ccc(CSC(=N)N)cc1
inactive: [1] 1.01 | [2] 0.994 | [28] 1.01 | [3] 0.994 | [4] 1 | [5] 0.998 | [6] 0.976 | [7] 1.02 | [8] 0.995 | [9] 0.988 | [11] 1 | [12] 0.973 | [30] 1.01 | [13] 1.01 | [14] 1.01 | [15] 1.01 | [16] 1 | [17] 0.977 | [18] 1 | [19] 1.01 | [20] 0.999 | [21] 1 | [22] 0.995 | [31] 1.03 | [24] 1.01 | [26] 1.01 | [27] 1.01
active: [23] 0.0939 | [25] 0.149

Cc1ccc(CS/C(N)=N\N)cc1
inactive: [1] 0.993 | [2] 0.996 | [28] 0.98 | [3] 0.97 | [5] 0.95 | [6] 1 | [7] 1 | [29] 0.978 | [8] 0.836 | [9] 0.983 | [10] 0.995 | [11] 0.978 | [12] 1.02 | [30] 0.982 | [13] 0.846 | [14] 0.99 | [15] 0.952 | [16] 0.889 | [17] 1.01 | [18] 0.989 | [19] 0.976 | [32] 1.05 | [20] 0.979 | [21] 0.963 | [22] 0.999 | [23] 0.976 | [31] 0.854 | [24] 0.967 | [25] 0.969 | [26] 0.907

N=C(N)SCCc1cccc(CCSC(=N)N)c1
inactive: [1] 0.957 | S. cerevisiae deletion strains, locus YAL040C, strain CLN3, active compounds read low 1.05 | S. cerevisiae deletion strains, locus YCL061C, strain MRC1 (second series), active compounds read low 0.984 | S. cerevisiae deletion strains, locus YDR363W, strain ESC2, active compounds read low 0.997 | S. cerevisiae deletion strains, locus YER002W, strain NOP16, active compounds read low 1.02 | [7] 0.992 | [32] 1.01 | [20] 1.16 | S. cerevisiae deletion strains, locus YNL175C, strain NOP13, active compounds read low 1.02 | S. cerevisiae deletion strains, locus YNL197C, strain WHI3, active compounds read low 0.981 | S. cerevisiae deletion strains, locus YNL224C, strain SQS1, active compounds read low 1.05 | [22] 0.975 | S. cerevisiae deletion strains, locus YOR083W, strain WHI5 (second series), active compounds read low 0.963

CC1(C)CCC(C(C)(C)O)CC1
inactive: [1] 0.988 | [2] 1.01 | [28] 0.999 | [3] 1 | [5] 0.985 | [6] 1.03 | [7] 1.02 | [29] 0.991 | [8] 1.02 | [9] 1.02 | [11] 0.988 | [12] 1 | [30] 0.992 | [13] 0.978 | [14] 0.995 | [15] 1.04 | [16] 0.939 | [17] 1.04 | [18] 0.998 | [19] 1.01 | S. cerevisiae deletion strains, locus YNL128W, strain TEP1, active compounds read low 0.99 | [20] 1.01 | [21] 0.994 | [22] 0.994 | [23] 1.01 | [31] 0.984 | [24] 1.01 | [25] 1.04 | [26] 0.989
active: [10] 0.838
